Reference: PubChem BioAssay AID744 (University of Pittsburgh Molecular Library Screening Center, 2007)
The list shows a part of the results.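 Rule for the calls: active = inhibition at or above 50% in each of two repeat confirmation tests; inconclusive = one repeat below 50% inhibition, the other above; inactive = both repeats at or below 50% inhibition.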

target: Serine/threonine-protein kinase PLK1 (Homo sapiens) (UniProt P53350); assay: PLK1 kinase activity inhibitors, confirmation, biochemical, TR-FRET, duplicate runs (AID 744); conditions: recombinant PLK1 kinase, TR-FRET peptide phosphorylation; at 10 µM; active compounds read high;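 note: 0% = DMSO max control and 100% = H-89 kinase-blocked min control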
Sequence (P53350 whole entry, looked up): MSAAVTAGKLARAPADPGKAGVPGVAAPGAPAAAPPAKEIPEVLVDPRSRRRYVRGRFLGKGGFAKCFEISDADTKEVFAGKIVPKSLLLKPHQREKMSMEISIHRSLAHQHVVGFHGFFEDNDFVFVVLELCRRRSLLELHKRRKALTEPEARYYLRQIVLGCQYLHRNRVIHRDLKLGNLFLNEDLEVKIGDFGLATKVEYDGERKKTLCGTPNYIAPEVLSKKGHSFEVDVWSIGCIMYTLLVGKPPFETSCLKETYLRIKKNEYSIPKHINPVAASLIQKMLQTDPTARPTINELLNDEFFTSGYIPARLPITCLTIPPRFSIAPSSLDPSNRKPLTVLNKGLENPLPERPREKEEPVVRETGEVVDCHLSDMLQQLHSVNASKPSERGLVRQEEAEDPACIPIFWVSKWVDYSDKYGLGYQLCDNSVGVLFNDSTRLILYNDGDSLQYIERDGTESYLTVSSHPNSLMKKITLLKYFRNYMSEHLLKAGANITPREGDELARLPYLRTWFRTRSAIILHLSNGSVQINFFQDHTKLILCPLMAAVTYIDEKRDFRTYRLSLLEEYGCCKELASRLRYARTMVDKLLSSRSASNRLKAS

inhibition, inactive:
CC1CSc2nnc(CCc3ccccc3)n21 (stereo unspecified) -11.1%
CC1CN(c2cc(=O)n(Cc3ccc(F)cc3)c(=O)[nH]2)CC(C)O1 (stereo unspecified) -5.99%
COc1ccc(-c2nc(CS(=O)CC(=O)NCc3cccnc3)c(C)o2)cc1OC (stereo unspecified) -2.97%
Cc1ccnc(N2C(=O)c3ccccc3C2Nc2ccc3c(c2)OCCO3)c1 (stereo unspecified) -3.64%
O=C(Nc1cccc(F)c1)c1ccc(S(=O)(=O)N2CCCC2)cc1 -12.1%
C[N+]1(CCNC(=O)/C=N/O)CCCCC1 -0.685%
